Data: PubChem BioAssay (Tox21)
Inconclusive results are not listed. Active and inactive are the calls of the source. Unless noted, the call rests on the fitted dose curve; in most records, active means well fitted curve in the direction sought with a large enough effect in the repeat runs; inconclusive means weak or mixed curves; inactive means no such curve, though single readings can be large; an effect the other way counts as inactive or inconclusive.

Experiments:
[1] = qHTS assay to identify aromatase inhibitors - cell viability counter screen (AID 743084);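 further: cells stimulated with testosterone during compound exposure; nearly all actives have a fitted effect of over 55% in size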
[2] = target: Aryl hydrocarbon receptor (Homo sapiens) (UniProt P35869); test: qHTS assay to identify small molecule that activate the aryl hydrocarbon receptor (AhR) signaling pathway (AID 743085);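 further: HG2L7.5c1 human HepG2 liver cells with stably integrated DRE-driven firefly reporter; series mostly up to about 70 µM; nearly all actives have a fitted effect of over 15% in size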
Chain of Aryl hydrocarbon receptor (Homo sapiens) (P35869 whole entry, looked up): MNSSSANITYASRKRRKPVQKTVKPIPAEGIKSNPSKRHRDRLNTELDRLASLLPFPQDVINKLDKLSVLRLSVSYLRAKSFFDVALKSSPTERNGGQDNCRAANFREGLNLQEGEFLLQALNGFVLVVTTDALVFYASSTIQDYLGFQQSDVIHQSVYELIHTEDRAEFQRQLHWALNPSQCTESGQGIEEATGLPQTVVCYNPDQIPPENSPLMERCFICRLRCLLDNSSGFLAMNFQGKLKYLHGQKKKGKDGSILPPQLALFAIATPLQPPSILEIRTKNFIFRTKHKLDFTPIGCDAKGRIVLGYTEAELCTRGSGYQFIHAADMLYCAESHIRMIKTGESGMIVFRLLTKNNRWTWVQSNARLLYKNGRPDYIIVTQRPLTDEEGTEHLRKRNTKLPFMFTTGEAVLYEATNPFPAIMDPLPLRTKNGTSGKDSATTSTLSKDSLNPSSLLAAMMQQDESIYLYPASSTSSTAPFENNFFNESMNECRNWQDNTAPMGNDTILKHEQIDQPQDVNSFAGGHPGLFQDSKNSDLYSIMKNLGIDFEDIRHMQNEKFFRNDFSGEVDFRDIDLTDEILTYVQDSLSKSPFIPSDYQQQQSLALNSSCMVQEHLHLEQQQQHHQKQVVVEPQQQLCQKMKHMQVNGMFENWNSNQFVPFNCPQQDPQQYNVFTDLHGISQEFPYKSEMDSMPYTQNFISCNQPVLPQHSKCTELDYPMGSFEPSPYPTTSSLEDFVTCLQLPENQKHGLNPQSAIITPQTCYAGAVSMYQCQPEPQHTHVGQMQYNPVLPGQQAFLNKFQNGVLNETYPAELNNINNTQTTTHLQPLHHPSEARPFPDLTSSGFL
Method in brief: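 Cell line HG2L7.5c1 (human hepatoma, 20× DRE-luc). Plated, 5 h 37C, compound/DMSO added, 24 h 37C. CellTiter-Fluor 30 min 37C → fluorescence; then ONE-Glo 30 min RT → luminescence.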

[3] = qHTS assay to identify small molecule that activate the aryl hydrocarbon receptor (AhR) signaling pathway - cell viability counter screen (AID 743086);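 further: HepG2 liver cells carrying the AhR DRE luciferase reporter; series mostly up to about 70 µM; nearly all actives have a fitted effect of over 45% in size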
Method in brief: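 Cytotoxicity counter screen: CellTiter-Fluor signal (30 min, 37 C) in 4000 HepG2 cells/well carrying the DRE-luciferase reporter, following 24 h compound exposure at 37 C.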

[4] = target: Peroxisome proliferator-activated receptor gamma (Homo sapiens) (UniProt P37231); test: qHTS assay to identify small molecule agonists of the peroxisome proliferator-activated receptor gamma (PPARg) signaling pathway (AID 743094; active means well fitted activation curve with a large enough effect in the signal ratio in the repeat runs, not every such curve was filed as active; the % refers to the signal ratio)
Chain of Peroxisome proliferator-activated receptor gamma (Homo sapiens) (P37231 whole entry, looked up): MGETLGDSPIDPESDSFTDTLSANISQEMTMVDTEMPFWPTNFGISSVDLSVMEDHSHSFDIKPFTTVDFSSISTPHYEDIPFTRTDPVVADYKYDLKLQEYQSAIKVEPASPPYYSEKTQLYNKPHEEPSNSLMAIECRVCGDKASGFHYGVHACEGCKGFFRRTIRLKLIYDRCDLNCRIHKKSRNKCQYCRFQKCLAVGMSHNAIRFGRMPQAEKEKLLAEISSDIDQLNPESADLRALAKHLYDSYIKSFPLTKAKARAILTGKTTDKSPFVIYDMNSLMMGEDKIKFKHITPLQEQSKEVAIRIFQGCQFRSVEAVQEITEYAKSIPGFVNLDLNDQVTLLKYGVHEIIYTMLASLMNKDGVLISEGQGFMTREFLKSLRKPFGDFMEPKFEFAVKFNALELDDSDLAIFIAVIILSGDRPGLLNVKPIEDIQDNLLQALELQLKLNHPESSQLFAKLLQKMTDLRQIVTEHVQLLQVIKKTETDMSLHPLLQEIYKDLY
Method in brief: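 Agonist activity was taken from a beta-lactamase reporter (FRET substrate, 1 h at room temperature) in HEK293H cells carrying a PPARg UAS-bla construct. Compounds in DMSO were incubated 17 h at 37C after a 5 h cell pre-incubation.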

[5] = target: Peroxisome proliferator-activated receptor gamma (Homo sapiens) (UniProt P37231); test: qHTS assay to identify small molecule antagonists of the peroxisome proliferator-activated receptor gamma (PPARg) signaling pathway (AID 743191; calls by dose curve; further: series mostly up to about 63 µM; nearly all actives have a fitted effect of over 30% in size)
Method in brief: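 Beta-lactamase reporter under UAS control in HEK293H PPARg-bla cells; compound treatment 17 h at 37C. Read-out: fluorescence intensity after 1 h room-temperature incubation with LiveBLAzer B/G FRET substrate.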

[6] = qHTS assay to identify small molecule antagonists of the peroxisome proliferator-activated receptor gamma (PPARg) signaling pathway - cell viability counter screen (AID 743194); further: nearly all actives have a fitted effect of over 55% in size
Method in brief: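 Viability was measured as CellTiter-Glo luminescence in GeneBLAzer PPARg UAS-bla HEK293H cells. These cells had been exposed 17 h at 37 C to compounds together with rosiglitazone at 50 nM final, with the beta-lactamase readout taken in the same wells.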

[7] = qHTS assay for small molecule agonists of the antioxidant response element (ARE) signaling pathway (AID 743202; active means well fitted activation curve with a large enough effect in the signal ratio in the repeat runs, not every such curve was filed as active; the % refers to the signal ratio)
Method in brief: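 Beta-lactamase reporter activity, read as fluorescence intensity, reflects ARE/Nrf2 pathway induction in HepG2 cells after 16 h compound exposure at 37 C; substrate loading was 2 h at room temperature.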

[8] = qHTS assay for small molecule agonists of the antioxidant response element (ARE) signaling pathway - cell viability counter screen (AID 743203; calls by dose curve; further: nearly all actives have a fitted effect of over 55% in size)
Method in brief: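 Viability counter screen: CellTiter-Glo luminescence, read after 30 min at room temperature, in ARE-bla HepG2 wells. Compound exposure lasted 16 h at 37C/5% CO2, following a 5 h pre-incubation of the cells after plating.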

[9] = qHTS assay for small molecule activators of the heat shock response signaling pathway - cell viability counter screen (AID 743209); further: nearly all actives have a fitted effect of over 50% in size
Method in brief: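 Cytotoxicity counter screen run in the same wells as the heat-shock bla reporter assay: HeLa HSE-bla cells, 5 h compound exposure at 37 C, viability read by CellTiter-Glo luminescence.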

[10] = qHTS assay for small molecule activators of the heat shock response signaling pathway (AID 743210; active means well fitted activation curve with a large enough effect in the signal ratio in the repeat runs, with a control signal flat, not every such curve was filed as active; the % refers to the signal ratio;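 further: HeLa cells with beta-lactamase reporter driven by heat shock elements; series mostly up to about 63 µM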)
Method in brief: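 Fluorescence from a cleaved B/G FRET substrate (2.5 h, room temp) reports HSE-driven beta-lactamase in HeLa cells treated 5 h at 37 C with DMSO-dissolved compounds.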

[11] = qHTS assay to identify small molecule agonists of the peroxisome proliferator-activated receptor delta (PPARd) signaling pathway - cell viability counter screen (AID 743211); further: nearly all actives have a fitted effect of over 55% in size
Method in brief: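 HEK293H PPARd-bla, 3000 cells/well; 5 h preincubation 37C/5% CO2; cpd in DMSO, 17 h 37C; B/G FRET substrate 2 h RT; CellTiter-Glo 30 min RT, luminescence.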

[12] = target: Peroxisome proliferator-activated receptor delta (Homo sapiens) (UniProt Q03181); test: qHTS assay to identify small molecule agonists of the peroxisome proliferator-activated receptor delta (PPARd) signaling pathway (AID 743212; calls by dose curve;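 further: HEK293H cells with PPARd UAS beta-lactamase reporter GeneBLAzer system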)
Chain of Peroxisome proliferator-activated receptor delta (Homo sapiens) (Q03181 whole entry, looked up): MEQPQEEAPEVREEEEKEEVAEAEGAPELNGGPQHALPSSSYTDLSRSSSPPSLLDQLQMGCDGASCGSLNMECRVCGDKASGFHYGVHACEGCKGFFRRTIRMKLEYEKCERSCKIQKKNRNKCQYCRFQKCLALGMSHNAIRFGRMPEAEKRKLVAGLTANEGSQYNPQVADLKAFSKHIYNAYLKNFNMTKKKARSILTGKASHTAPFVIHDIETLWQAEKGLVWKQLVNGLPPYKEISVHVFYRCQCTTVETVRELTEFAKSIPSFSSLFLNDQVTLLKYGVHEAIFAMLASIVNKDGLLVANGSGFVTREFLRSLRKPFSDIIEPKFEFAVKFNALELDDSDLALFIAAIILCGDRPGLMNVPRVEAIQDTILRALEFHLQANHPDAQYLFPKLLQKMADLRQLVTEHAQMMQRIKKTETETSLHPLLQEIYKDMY
Method in brief: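 Steps: seed PPARd-bla HEK293H cells; incubate 5 h, 37 C, 5% CO2; add compounds in DMSO; incubate, 37 C; add LiveBLAzer B/G FRET substrate; hold 2 h at room temperature; measure fluorescence.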

[13] = qHTS assay to identify small molecule antagonists of the farnesoid-X-receptor (FXR) signaling pathway - cell viability counter screen (AID 743221; active means well fitted cell-killing curve with a large enough effect in the repeat runs, not every such curve was filed as active; further: nearly all actives have a fitted effect of over 50% in size)
Method in brief: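 Luminescence from CellTiter-Glo measures cytotoxicity in GeneBLAzer FXR-UAS-bla HEK 293T cells. Cells were exposed to compounds with 50 uM chenodeoxycholic acid (final) for 16 h at 37 C, in wells also used for the reporter readout.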

[14] = target: Vitamin D3 receptor (Homo sapiens) (UniProt P11473); test: qHTS assay to identify small molecule agonists of the vitamin D receptor (VDR) signaling pathway (AID 743222; calls by dose curve)
Chain of Vitamin D3 receptor (Homo sapiens) (P11473 whole entry, looked up): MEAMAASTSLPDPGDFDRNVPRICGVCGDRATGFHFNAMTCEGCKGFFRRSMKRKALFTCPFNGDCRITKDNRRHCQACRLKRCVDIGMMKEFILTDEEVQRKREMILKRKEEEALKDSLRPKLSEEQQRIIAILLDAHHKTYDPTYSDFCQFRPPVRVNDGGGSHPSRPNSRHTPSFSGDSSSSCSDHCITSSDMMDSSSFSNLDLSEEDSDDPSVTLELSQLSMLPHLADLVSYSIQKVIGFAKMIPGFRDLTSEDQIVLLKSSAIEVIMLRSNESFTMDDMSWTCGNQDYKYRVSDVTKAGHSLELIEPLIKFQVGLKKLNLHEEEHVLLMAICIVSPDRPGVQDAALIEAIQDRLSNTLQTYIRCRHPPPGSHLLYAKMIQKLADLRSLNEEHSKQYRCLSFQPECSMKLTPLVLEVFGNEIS
Method in brief: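 Agonist mode, beta-lactamase reporter: fluorescence from LiveBLAzer B/G FRET substrate (2 h, room temperature) read after 16 h compound treatment at 37 C of VDR-bla cells, which were pre-incubated 4 h after seeding.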

[15] = qHTS assay to identify small molecule antagonists of the peroxisome proliferator-activated receptor delta (PPARd) signaling pathway - cell viability counter screen (AID 743213); further: nearly all actives have a fitted effect of over 50% in size
Method in brief: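 CellTiter-Glo was added to PPARd-bla HEK293H wells following 17 h compound treatment in the presence of 300 nM L165041. Luminescence was recorded after 30 min at room temperature.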

[16] = target: Peroxisome proliferator-activated receptor delta (Homo sapiens) (UniProt Q03181); test: qHTS assay to identify small molecule antagonists of the peroxisome proliferator-activated receptor delta (PPARd) signaling pathway (AID 743215; active means well fitted inhibition curve with a large enough effect in the signal ratio in the repeat runs, not every such curve was filed as active; the % refers to the signal ratio;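 further: cells stimulated with agonist L165041 at 300 nM final during compound exposure; series mostly up to about 62 µM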)
Method in brief: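 Agonist L165041 (300 nM final) added with compound to PPARd-bla HEK293H UAS-bla reporter cells; 17 h incubation at 37 C. Read-out: LiveBLAzer FRET substrate, 2 h at room temperature, fluorescence intensity.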

[17] = target: Bile acid receptor (Homo sapiens) (UniProt Q96RI1); test: qHTS assay to identify small molecule antagonists of the farnesoid-X-receptor (FXR) signaling pathway (AID 743217; active means well fitted inhibition curve with a large enough effect in the signal ratio in the repeat runs, not every such curve was filed as active; the % refers to the signal ratio)
Chain of Bile acid receptor (Homo sapiens) (Q96RI1 whole entry, looked up): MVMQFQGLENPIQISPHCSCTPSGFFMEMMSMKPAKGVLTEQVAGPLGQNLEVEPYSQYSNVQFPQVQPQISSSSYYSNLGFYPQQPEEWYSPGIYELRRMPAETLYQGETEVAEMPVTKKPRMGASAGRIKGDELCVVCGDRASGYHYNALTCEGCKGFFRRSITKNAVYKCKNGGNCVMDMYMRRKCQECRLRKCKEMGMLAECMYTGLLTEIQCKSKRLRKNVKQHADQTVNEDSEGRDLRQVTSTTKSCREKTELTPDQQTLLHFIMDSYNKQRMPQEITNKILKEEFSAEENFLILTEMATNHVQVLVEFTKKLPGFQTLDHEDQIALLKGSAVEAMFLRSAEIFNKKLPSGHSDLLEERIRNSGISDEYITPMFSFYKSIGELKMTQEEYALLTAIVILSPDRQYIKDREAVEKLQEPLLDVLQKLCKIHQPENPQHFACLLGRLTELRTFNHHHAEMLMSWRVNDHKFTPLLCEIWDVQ
Method in brief: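 Antagonist mode: chenodeoxycholic acid at 50 uM final stimulates a UAS-driven beta-lactamase reporter in HEK 293T FXR-bla cells during 16 h, 37C compound exposure. Read-out is FRET substrate fluorescence after 2 h at room temperature.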

[18] = qHTS assay to identify small molecule agonists of the farnesoid-X-receptor (FXR) signaling pathway - cell viability counter screen (AID 743218); further: nearly all actives have a fitted effect of over 45% in size
Method in brief: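 Viability counter screen in the same wells: CellTiter-Glo luminescence, 30 min room-temperature incubation, measured after the beta-lactamase read. Cells were GeneBLAzer FXR-UAS-bla HEK 293T, compound-treated 16 h at 37C.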

[19] = target: Bile acid receptor (Homo sapiens) (UniProt Q96RI1); test: qHTS assay to identify small molecule agonists of the farnesoid-X-receptor (FXR) signaling pathway (AID 743220; active means well fitted activation curve with a large enough effect in the signal ratio in the repeat runs, not every such curve was filed as active; the % refers to the signal ratio)
Method in brief: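 FXR-UAS-bla HEK 293T cells carrying a UAS-driven beta-lactamase reporter were plated for 5 h at 37C/5% CO2, then exposed to DMSO-dissolved Tox21 10K compounds for 16 h at 37C. A LiveBLAzer B/G FRET substrate was loaded for 2 h at room temperature before fluorescence reading.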

[20] = target: Vitamin D3 receptor (Homo sapiens) (UniProt P11473); test: qHTS assay to identify small molecule antagonists of the vitamin D receptor (VDR) signaling pathway (AID 743223; active means well fitted inhibition curve with a large enough effect in the signal ratio in the repeat runs, not every such curve was filed as active; the % refers to the signal ratio)
Method in brief: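 Antagonist mode uses 1alpha,25-dihydroxyvitamin D3 at 3 nM final as stimulus. VDR-bla cells receive compounds in DMSO, incubate 16 h at 37C, then a beta-lactamase FRET substrate for 2 h at room temperature before fluorescence measurement.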

Measured: Potency

N=C(N)c1ccccc1
not listed: [15] | [16] | [17] | [18] | [19] | [20]
inactive: all other assays above

N=c1nc(N2CCCCC2)cc(N)n1O
not listed: [10] | [14] | [20]
inactive: all other assays above

CC(=O)c1ccccc1O
not listed: [5] | [12] | [15] | [16] | [19]
inactive: all other assays above

CCc1ccc(O)c(OC)c1
not listed: [5] | [11] | [12] | [14] | [20]
inactive: all other assays above

CC(C)(O)C#CC(C)(C)O
not listed: [5] | [12] | [14] | [16] | [17] | [18] | [19] | [20]
inactive: all other assays above

FC1(F)C(F)(F)C(F)(F)C2(F)C(F)(F)C(F)(F)C(F)(F)C(F)(F)C2(F)C1(F)F (centres undefined)
not listed: [7] | [8] | [9] | [15] | [18] | [20]
inactive: all other assays above

CCCN(CCC)CCc1cccc2c1CC(=O)N2
not listed: [7] | [9] | [12] | [14] | [16] | [17] | [19] | [20]
inactive: all other assays above

C[C@@H]1CCN(C(=O)[C@H](CCCN=C(N)N)NS(=O)(=O)c2cccc3c2NC[C@H](C)C3)[C@@H](C(=O)O)C1
not listed: [7] | [9] | [14] | [15] | [16] | [17] | [19] | [20]
inactive: all other assays above

O=c1[nH]c(=O)n([C@H]2C[C@H](O)[C@@H](CO)O2)cc1I
not listed: [7] | [9] | [12] | [15] | [16] | [17] | [19]
inactive: all other assays above
